In all, about 370,000 compounds went through this assay and about 2,400 (0.65%) were called active.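 The calls were made as follows: active = inhibition above the screen-wide mean plus 3 SD (cut at about 13% in these data); inactive = the rest.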 The list comes from a sample in which actives are over-represented; it also holds similar structures and randomly drawn compounds.

For the assay, the system named is HIV-1 integrase (with human LEDGF/p75). Nature of the assay: blockers of LEDGF/p75-dependent integrase strand transfer – biochemical, TR-FRET, high throughput, primary screen (AID 743269).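 Also: signal is the Cy5 over europium emission ratio at 671 and 618 nm; 0% = plate median of compound wells.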 The conditions noted are these: TR-FRET IN-LEDGF/p75 DNA integration, Eu/Cy5; at 3.7 µM; active compounds read high. In general terms: TR-FRET usually uses a lanthanide donor and a delayed reading to cut background.
The inhibition is the change of the read-out against control, counted positive when it falls. `CCOC(=O)c1c(C)oc(C)c(C(=O)OCC)c1=O`: the inhibition was 3.08% (inactive). For `CCOC(=O)c1ccc(NC(=S)N2CCN(c3ccccn3)CC2)cc1` the value was 3.04% (inactive).

`CCOC(=O)c1ccc(Nc2cc3ccccc3c(=O)[nH]2)cc1`: the inhibition is 15.5% (active). As to `O=S1(=O)c2c(NCc3ccco3)cccc2Oc2ccccc2CN1Cc1cn(Cc2cccc(C(F)(F)F)c2)nn1`, the inhibition is -4.08% (inactive). Regarding `COC(=O)CC1CCc2cc(C)cc(C(CC(C)C)NC(=O)[C@H](CC(C)C)NC(=O)OCc3ccccc3)c2O1` (stereo partly specified), the inhibition is -0.18% (inactive). As to `COC(=O)c1cccc(Cn2ccc3ccc(-c4ccc5ccn(C(=O)c6ccccc6C)c5c4)cc32)c1`, the inhibition was 1.28% (inactive). Consider `CCC(C)[C@@H](C(=O)OC)N(CCc1cn(Cc2ccccc2)nn1)S(=O)(=O)c1ccccc1Br` (stereo partly specified), for which the inhibition was 1.03% (inactive). The same measure for `O=C(COC(=O)CCC(=O)c1cccs1)NCc1ccco1`: 38.8% (active).

In the case of `COC(=O)[C@]12C[C@H](CC(=O)N3CCOCC3)C(=O)N(Cc3ccc(Cl)cc3Cl)C1=C[C@H](COCc1ccccc1)O[C@@H]2C`, the inhibition was 0.62% (inactive). The same measure for `C[C@H]1CCC/C=C/C(=O)c2c(O)cc(O)cc2CC(=O)O1`: -2.09% (inactive); for `O=C(NCc1ccccn1)c1cnc2sccn2c1=O`: 3.23% (inactive); for `CN1C[C@]2(C=C3CCCCC3n3c(=O)n(-c4ccccc4)c(=O)n32)N=C1NC(=O)c1ccccc1` (stereo partly specified): 0.62% (inactive). The same measure for `C=CCOC/C=C/C#CCN(CC=C)Cc1ccc(OC)cc1OC`: 5.5% (inactive); for `CC1(C(=O)NS(=O)(=O)c2ccccc2)CCN1C(=O)Cc1ccc(-c2ccccc2)cc1` (stereo unspecified): 19.2% (active). The same measure for `COC(=O)[C@]1(C#N)CC(=O)N(CC2CCCCC2)[C@@H]1c1ccccc1`: 8.17% (inactive); for `C[C@@H]1CN([C@@H](C)CO)C(=O)c2cccc(NC(=O)Nc3cccc4ccccc34)c2O[C@H]1CN(C)S(=O)(=O)c1ccccc1F`: 3.05% (inactive). `COc1ccc(Cn2ccc3ccc(-c4ccc5ccn(Cc6ccccc6C)c5c4)cc32)cc1`: the inhibition is -3.41% (inactive). The same measure for `COCc1cc(C)nc2sc(C(=O)NC3CCCCC3)c(N)c12`: 0.63% (inactive); for `COc1ccc(N2CCN(CCNS(=O)(=O)c3ccc(C(C)(C)C)cc3)CC2)cc1`: 1.13% (inactive); for `CN(O)C(=S)c1ccccc1`: 21.8% (active).

Take `Cc1cc(NC(=O)COC(=O)/C=C/c2ccc(C)o2)no1`: the inhibition is -2.47% (inactive). As to `Cc1ccccc1NC(=O)C1CCN(c2ncccn2)CC1`, the inhibition was -1.73% (inactive). For the compound `COC(=O)c1cc(S(=O)(=O)N2CCN(c3ccccc3C)CC2)cn1C`, the inhibition was -0.95% (inactive).

On to `Cc1ccsc1-c1cc(C(=O)O)c2c(ccc3ccccc32)n1`, for which the inhibition was 0.22% (inactive). Turning to `O=C(OCCOc1ccccc1F)c1cc(S(=O)(=O)N2CCOCC2)ccc1F`, the inhibition is 13.4% (active). For the compound `COC(=O)C[C@@H]1CC[C@@H]2[C@@H](COc3ccc(NC(=O)Nc4ccc(F)c(F)c4)cc3C(=O)N2C)O1`, the inhibition is 0.03% (inactive).

The record behind these values is PubChem BioAssay AID743269 (The Scripps Research Institute Molecular Screening Center, 2014).
